What was measured:
[1] = tested on: Schistosoma mansoni schistosomula (NMRI); test: phenotypic severity score (0-4); higher = more antischistosomal effect, active = 2 or more; conditions: 10 µM
[2] = tested on: Schistosoma mansoni schistosomula (Liberian); test: drug effect (1 - score/DMSO control score) (fraction); higher = more antischistosomal effect, active = 0.5 or more; extreme values may be limits of the assay; conditions: 10 µM
Procedure, shortened: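 Drug effect was calculated by comparing the mean score of the test wells with the mean score of the DMSO wells, and any negative value was set to zero. Duplicate wells of 50 Liberian-strain S. mansoni schistosomula, mechanically transformed from cercariae and pre-incubated at least 12 h, received 10 µM compound in Medium 199 with 5% FCS at 37 °C, 5% CO2, with 0.1% DMSO in the comparison wells. Visual scoring at 10× took place at 24, 48 and 72 h on a quarter-point scale from 3 (normal) to 0 (dead), and a plate counted only if its DMSO wells averaged at least 2.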
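Wherever phenotypic severity score (0-4) is given: visual microscopic scoring of shape, motility and density changes versus 0.5% DMSO solvent controls, one point per descriptor, degeneracy or death scored 4, mean of duplicate wells.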

## CO/C=C(/C(=O)OC)c1ccccc1Oc1cc(Oc2ccccc2C#N)ncn1
[1]; 24 h
  phenotypic severity score: 0 (inactive)
[1]; 48 h
  phenotypic severity score: 0 (inactive)
[1]; 72 h
  phenotypic severity score: 0 (inactive)
[2]; 24 h
  drug effect: 0.05 (inactive)
[2]; 48 h
  drug effect: 0.027 (inactive)
[2]; 72 h
  drug effect: 0.111 (inactive)

## CC1(C)OB(O)c2ccc(C3=NOC(c4cc(Cl)c(F)c(Cl)c4)(C(F)(F)F)C3)cc21 (centres undefined)
[1]; 24 h
  phenotypic severity score: 2 (active)
[1]; 48 h
  phenotypic severity score: 0 (inactive)
[1]; 72 h
  phenotypic severity score: 1 (inactive)
[2]; 24 h
  drug effect: 1 (active)
[2]; 48 h
  drug effect: 1 (active)
[2]; 72 h
  drug effect: 1 (active)

## CCc1nn(C)c(C(=O)NCc2ccc(Oc3ccc(C)cc3)cc2)c1Cl
[1]; 24 h
  phenotypic severity score: 1 (inactive)
[1]; 48 h
  phenotypic severity score: 1 (inactive)
[1]; 72 h
  phenotypic severity score: 2 (active)
[2]; 24 h
  drug effect: 0.364 (inactive)
[2]; 48 h
  drug effect: 0.55 (active)
[2]; 72 h
  drug effect: 0.455 (inactive)

## Cc1cc(C2=NOC(c3cc(Cl)c(F)c(Cl)c3)(C(F)(F)F)C2)ccc1C(=O)NCc1ccc2c(c1)C(C)(C)OB2O (centres undefined)
[1]; 24 h
  phenotypic severity score: 0 (inactive)
[1]; 48 h
  phenotypic severity score: 0 (inactive)
[1]; 72 h
  phenotypic severity score: 0 (inactive)
[2]; 24 h
  drug effect: 0.2 (inactive)
[2]; 48 h
  drug effect: 0.135 (inactive)
[2]; 72 h
  drug effect: 0.167 (inactive)

## O=C1O[C@@H](CO)CN1c1cc(F)c(C2=CCN(Cc3ccccc3)CC2)c(F)c1
[1]; 24 h
  phenotypic severity score: 0 (inactive)
[1]; 48 h
  phenotypic severity score: 0 (inactive)
[1]; 72 h
  phenotypic severity score: 2 (active)
[2]; 24 h
  drug effect: 0.05 (inactive)
[2]; 48 h
  drug effect: 0.111 (inactive)
[2]; 72 h
  drug effect: 0.188 (inactive)

## CC(C)(C)C(O)C(Oc1ccc(-c2ccccc2)cc1)n1cncn1 (centres undefined)
[1]; 24 h
  phenotypic severity score: 1 (inactive)
[1]; 48 h
  phenotypic severity score: 0 (inactive)
[1]; 72 h
  phenotypic severity score: 0 (inactive)
[2]; 24 h
  drug effect: 0.0909 (inactive)
[2]; 48 h
  drug effect: 0.15 (inactive)
[2]; 72 h
  drug effect: 0.127 (inactive)

## Cc1nn(C)c(C)c1NS(=O)(=O)c1c(Cl)cc(-c2ccnc(N3CCNCC3)c2)cc1Cl
[1]; 24 h
  phenotypic severity score: 0 (inactive)
[1]; 48 h
  phenotypic severity score: 0 (inactive)
[1]; 72 h
  phenotypic severity score: 0 (inactive)
[2]; 24 h
  drug effect: 0.15 (inactive)
[2]; 48 h
  drug effect: 0.0811 (inactive)
[2]; 72 h
  drug effect: 0.152 (inactive)

## Cc1cccc(C(=O)Nc2ccnc(N(C)C3CCN(CC(C)C)CC3)c2)c1
[1]; 24 h
  phenotypic severity score: 0 (inactive)
[1]; 48 h
  phenotypic severity score: 0 (inactive)
[1]; 72 h
  phenotypic severity score: 0 (inactive)
[2]; 24 h
  drug effect: 0.1 (inactive)
[2]; 48 h
  drug effect: 0.243 (inactive)
[2]; 72 h
  drug effect: 0.212 (inactive)

## CC1COC(Cn2cncn2)(c2ccc(Oc3ccc(Cl)cc3)cc2Cl)O1 (centres undefined)
[1]; 24 h
  phenotypic severity score: 2 (active)
[1]; 48 h
  phenotypic severity score: 1 (inactive)
[1]; 72 h
  phenotypic severity score: 2 (active)
[2]; 24 h
  drug effect: 0.136 (inactive)
[2]; 48 h
  drug effect: 0.25 (inactive)
[2]; 72 h
  drug effect: 0.0727 (inactive)

## Nc1c2c(nc3sc4c(c13)CCCC4)CCCC2
[1]; 24 h
  phenotypic severity score: 4 (active)
[1]; 48 h
  phenotypic severity score: 4 (active)
[1]; 72 h
  phenotypic severity score: 4 (active)
[2]; 24 h
  drug effect: 0.545 (active)
[2]; 48 h
  drug effect: 0.8 (active)
[2]; 72 h
  drug effect: 0.564 (active)

## CO/N=C(\C(=O)OC)c1ccccc1CO/N=C(\C)c1cccc(C(F)(F)F)c1
[1]; 24 h
  phenotypic severity score: 1 (inactive)
[1]; 48 h
  phenotypic severity score: 0 (inactive)
[1]; 72 h
  phenotypic severity score: 0 (inactive)
[2]; 24 h
  drug effect: 0.05 (inactive)
[2]; 48 h
  drug effect: 0.027 (inactive)
[2]; 72 h
  drug effect: 0.152 (inactive)

## CO[C@@H]1CN(c2ccc(C#CC3(O)CN4CCC3CC4)c(Cc3ccccc3)n2)C[C@H]1O (some centres undefined)
[1]; 24 h
  phenotypic severity score: 0 (inactive)
[1]; 48 h
  phenotypic severity score: 0 (inactive)
[1]; 72 h
  phenotypic severity score: 0 (inactive)
[2]; 24 h
  drug effect: < 0 (inactive)
[2]; 48 h
  drug effect: < 0 (inactive)
[2]; 72 h
  drug effect: 0.111 (inactive)

## O=C1O[C@@H](COc2ccon2)CN1c1cc(F)c(C2=CCN(Cc3ccccc3)CC2)c(F)c1
[1]; 24 h
  phenotypic severity score: 0 (inactive)
[1]; 48 h
  phenotypic severity score: 0 (inactive)
[1]; 72 h
  phenotypic severity score: 0 (inactive)
[2]; 24 h
  drug effect: 0.1 (inactive)
[2]; 48 h
  drug effect: 0.167 (inactive)
[2]; 72 h
  drug effect: 0.25 (inactive)

## Cc1nn(Cc2ccccc2)c(Cl)c1C(=O)NC1CCCCCC1
[1]; 24 h
  phenotypic severity score: 2 (active)
[1]; 48 h
  phenotypic severity score: 0 (inactive)
[1]; 72 h
  phenotypic severity score: 0 (inactive)
[2]; 24 h
  drug effect: 0.0455 (inactive)
[2]; 48 h
  drug effect: 0.05 (inactive)
[2]; 72 h
  drug effect: 0.0727 (inactive)
